Reference: the supplement of paper PMC10849652
Of roughly 8,800 targets only a part is listed; those with a hit were picked by preference. About 0.5% of all pairs of compound and target were hits.

Experiments:
Assay in all cases: log2 fold change, soluble protein after heating vs DMSO (PISA); higher = thermal stabilisation; K562 lysate, 10 uM; active = over 0.2 and 3.5 SD of the protein, either way, in both replicates (recomputed)
[1] = compound: C1=CC=C(C=C1)[C@H](COC2=CC3=C(C=C2)NC(=O)N3)NC(=O)C4=CC=CN(C4=O)CC5=CC(=C(C=C5)F)F
Method in brief: (§1)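 Log-two fold change in thermal stability relative to solvent controls is reported from duplicates. For each sample, crude K562 extract from dounce-homogenised pellets in PBS pH 7.4 with 1 mM MgCl2, at 1 mg/mL protein, was treated with 10 μM compound for 30 min. Aliquots heated for 3 min across 48°C-58°C were pooled, brought to 0.5% NP-40 at 4°C and cleared at 21,000xg for 90 min. The supernatant was quantified by TMTpro 16plex LC-MS/MS with channel sums equalised.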

[2] = compound: CC1=C(SC2=C1C(=N[C@H](C3=NN=C(N32)C)CC(=O)N)C4=CC=C(C=C4)Cl)C
Method in brief: as §1

[3] = compound: CC1=C2C(=CC=C1)N=C(N(C2=O)C3=CC=CC=C3C)CN4C=NC5=C(N=CN=C54)N
Method in brief: as §1

[4] = compound: Cc1sc2c(c1C)C(c1ccc(Cl)cc1)=N[C@@H](CC(=O)OC(C)(C)C)c1nnc(C)n1-2
Method in brief: as §1

[5] = compound: c1ccc([C@@H]2C[C@H]2NC2CCNCC2)cc1
Method in brief: as §1

Measured: log2 fold change

PRKAB2 (UniProt O43741)
inactive: [1] 0.1 | [2] -0.012 | [3] 0.009 | [4] -0.047 | [5] -0.418

PIK3R1 (UniProt P27986)
inactive: [1] -0.014 | [2] -0.065 | [3] 0.313 | [4] -0.024 | [5] -0.007

PLXNB2 (UniProt O15031)
Sequence of UniProt O15031 (O15031 whole entry, looked up): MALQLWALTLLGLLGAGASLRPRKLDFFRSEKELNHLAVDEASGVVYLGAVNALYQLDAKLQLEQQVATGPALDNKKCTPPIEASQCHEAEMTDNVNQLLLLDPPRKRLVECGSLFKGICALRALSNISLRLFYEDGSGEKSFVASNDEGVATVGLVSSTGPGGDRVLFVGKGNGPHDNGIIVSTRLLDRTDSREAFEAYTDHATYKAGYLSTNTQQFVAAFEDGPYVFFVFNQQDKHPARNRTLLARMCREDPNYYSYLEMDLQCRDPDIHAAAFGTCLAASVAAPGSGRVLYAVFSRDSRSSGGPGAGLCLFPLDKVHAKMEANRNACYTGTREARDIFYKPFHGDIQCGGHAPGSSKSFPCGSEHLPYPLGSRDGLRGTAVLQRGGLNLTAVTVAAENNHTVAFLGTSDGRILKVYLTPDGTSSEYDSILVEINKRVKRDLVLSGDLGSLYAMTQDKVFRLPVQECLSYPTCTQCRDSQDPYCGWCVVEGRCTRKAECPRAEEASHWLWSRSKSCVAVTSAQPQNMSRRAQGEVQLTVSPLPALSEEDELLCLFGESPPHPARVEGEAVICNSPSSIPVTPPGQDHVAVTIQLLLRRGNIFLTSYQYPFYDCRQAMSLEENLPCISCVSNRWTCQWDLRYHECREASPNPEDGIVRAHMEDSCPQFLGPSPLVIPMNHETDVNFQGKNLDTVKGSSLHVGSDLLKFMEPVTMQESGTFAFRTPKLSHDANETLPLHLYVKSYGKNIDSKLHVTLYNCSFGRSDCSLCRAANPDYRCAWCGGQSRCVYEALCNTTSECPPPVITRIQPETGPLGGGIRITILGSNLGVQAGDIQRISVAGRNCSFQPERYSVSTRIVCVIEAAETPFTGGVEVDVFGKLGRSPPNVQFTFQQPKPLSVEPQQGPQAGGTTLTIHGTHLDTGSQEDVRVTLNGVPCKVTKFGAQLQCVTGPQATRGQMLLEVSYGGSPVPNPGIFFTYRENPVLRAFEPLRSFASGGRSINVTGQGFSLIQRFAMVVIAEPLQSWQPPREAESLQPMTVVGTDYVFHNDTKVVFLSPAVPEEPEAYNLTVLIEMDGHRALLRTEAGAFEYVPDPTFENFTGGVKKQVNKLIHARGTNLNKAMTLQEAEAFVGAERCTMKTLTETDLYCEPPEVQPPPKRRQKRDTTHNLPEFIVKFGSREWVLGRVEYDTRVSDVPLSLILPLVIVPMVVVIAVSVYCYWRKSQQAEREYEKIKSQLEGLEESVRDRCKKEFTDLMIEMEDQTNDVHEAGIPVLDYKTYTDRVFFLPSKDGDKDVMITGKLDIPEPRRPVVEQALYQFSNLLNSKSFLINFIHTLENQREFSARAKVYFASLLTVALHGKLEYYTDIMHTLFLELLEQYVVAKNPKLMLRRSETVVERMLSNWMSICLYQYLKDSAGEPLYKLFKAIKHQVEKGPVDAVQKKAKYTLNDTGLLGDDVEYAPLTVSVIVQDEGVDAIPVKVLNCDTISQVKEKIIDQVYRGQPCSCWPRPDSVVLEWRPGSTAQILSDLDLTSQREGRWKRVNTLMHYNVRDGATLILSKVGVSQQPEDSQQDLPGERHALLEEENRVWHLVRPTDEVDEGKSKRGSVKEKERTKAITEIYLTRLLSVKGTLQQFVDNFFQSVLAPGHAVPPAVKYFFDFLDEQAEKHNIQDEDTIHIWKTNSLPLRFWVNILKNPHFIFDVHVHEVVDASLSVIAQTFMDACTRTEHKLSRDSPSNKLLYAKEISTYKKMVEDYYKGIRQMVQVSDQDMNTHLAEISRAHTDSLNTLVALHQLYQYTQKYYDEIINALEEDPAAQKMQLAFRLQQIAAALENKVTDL
inactive: [1] -0.034 | [2] 0.037 | [3] 0.014 | [4] 0.004 | [5] -0.024

PPIL3 (UniProt Q9H2H8)
Sequence of UniProt Q9H2H8 (Q9H2H8 whole entry, looked up): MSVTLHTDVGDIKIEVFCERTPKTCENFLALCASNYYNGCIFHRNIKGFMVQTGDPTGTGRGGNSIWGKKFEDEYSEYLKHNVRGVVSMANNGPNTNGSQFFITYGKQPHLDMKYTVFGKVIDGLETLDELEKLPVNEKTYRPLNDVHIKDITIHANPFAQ
active: [5] -0.237
inactive: [1] 0.067 | [2] -0.012 | [3] 0.035 | [4] 0.028

PTGS1 isoform 6 (UniProt P23219)
Sequence of UniProt P23219 (P23219 whole entry, looked up): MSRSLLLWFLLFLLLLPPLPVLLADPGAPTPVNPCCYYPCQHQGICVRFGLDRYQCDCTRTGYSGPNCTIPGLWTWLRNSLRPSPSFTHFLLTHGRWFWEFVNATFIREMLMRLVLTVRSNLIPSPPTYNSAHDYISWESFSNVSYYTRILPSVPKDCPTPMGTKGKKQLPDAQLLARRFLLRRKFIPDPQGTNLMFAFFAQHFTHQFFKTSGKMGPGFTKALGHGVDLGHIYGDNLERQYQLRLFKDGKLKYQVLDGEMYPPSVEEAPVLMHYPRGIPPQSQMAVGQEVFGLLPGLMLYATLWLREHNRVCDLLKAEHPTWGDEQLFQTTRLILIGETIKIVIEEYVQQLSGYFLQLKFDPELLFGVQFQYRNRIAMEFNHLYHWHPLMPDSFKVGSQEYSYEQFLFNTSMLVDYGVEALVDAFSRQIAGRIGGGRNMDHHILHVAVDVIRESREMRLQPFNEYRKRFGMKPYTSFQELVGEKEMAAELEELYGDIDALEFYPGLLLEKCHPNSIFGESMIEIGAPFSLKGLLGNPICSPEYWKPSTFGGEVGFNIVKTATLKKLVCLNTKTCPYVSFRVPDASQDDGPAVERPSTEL
inactive: [1] -0.007 | [2] -0.035 | [3] 0.077 | [4] -0.026 | [5] -0.11

PIK3CB (UniProt P42338)
inactive: [1] -0.066 | [2] -0.054 | [4] -0.049 | [5] -0.033
active: [3] 0.518

PIGO (UniProt Q8TEQ8)
Sequence of UniProt Q8TEQ8 (Q8TEQ8 whole entry, looked up): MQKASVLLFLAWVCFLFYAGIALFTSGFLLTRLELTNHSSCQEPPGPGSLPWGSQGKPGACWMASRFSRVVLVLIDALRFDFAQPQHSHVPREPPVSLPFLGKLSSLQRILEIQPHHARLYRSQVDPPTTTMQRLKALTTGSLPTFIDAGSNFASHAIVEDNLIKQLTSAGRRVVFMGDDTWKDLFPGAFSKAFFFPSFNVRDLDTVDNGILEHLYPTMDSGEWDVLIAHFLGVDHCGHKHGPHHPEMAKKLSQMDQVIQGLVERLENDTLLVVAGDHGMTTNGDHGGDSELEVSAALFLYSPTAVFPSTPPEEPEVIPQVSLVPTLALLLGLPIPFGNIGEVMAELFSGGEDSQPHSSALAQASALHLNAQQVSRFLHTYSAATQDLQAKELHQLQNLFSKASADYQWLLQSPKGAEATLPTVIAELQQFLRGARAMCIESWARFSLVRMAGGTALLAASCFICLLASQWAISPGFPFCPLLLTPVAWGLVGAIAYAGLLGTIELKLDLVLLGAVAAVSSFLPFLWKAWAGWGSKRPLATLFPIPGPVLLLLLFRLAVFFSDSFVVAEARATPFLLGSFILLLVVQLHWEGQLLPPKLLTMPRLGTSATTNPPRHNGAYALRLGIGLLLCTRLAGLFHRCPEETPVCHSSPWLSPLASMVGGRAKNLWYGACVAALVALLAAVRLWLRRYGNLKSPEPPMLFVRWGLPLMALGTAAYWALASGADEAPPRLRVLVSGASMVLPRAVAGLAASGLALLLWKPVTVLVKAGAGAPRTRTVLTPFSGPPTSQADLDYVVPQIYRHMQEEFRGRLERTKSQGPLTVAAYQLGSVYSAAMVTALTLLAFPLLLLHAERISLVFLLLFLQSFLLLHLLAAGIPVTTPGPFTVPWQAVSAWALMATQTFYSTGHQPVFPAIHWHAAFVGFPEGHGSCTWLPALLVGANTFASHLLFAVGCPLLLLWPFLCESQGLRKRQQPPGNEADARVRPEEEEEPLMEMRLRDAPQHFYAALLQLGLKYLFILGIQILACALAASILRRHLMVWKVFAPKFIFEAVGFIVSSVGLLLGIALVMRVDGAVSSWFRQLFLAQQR
inactive: [1] -0.098 | [2] -0.058 | [3] -0.014 | [4] -0.023 | [5] 0.039

PHKA1 (UniProt P46020)
inactive: [1] 0.033 | [2] 0.02 | [3] 0 | [4] -0.008 | [5] 0.001

PCBP2 (UniProt H3BRU6)
inactive: [1] 0.166 | [2] -0.15 | [3] -0.208 | [4] 0.104 | [5] -0.11

PIK3CD (UniProt O00329)
inactive: [1] -0.053 | [2] 0.075 | [4] -0.027 | [5] 0.043
active: [3] 0.443

PDF (UniProt Q9HBH1)
inactive: [1] -0.056 | [2] -0.007 | [3] -0.024 | [4] 0.024 | [5] 0.028

PI4KA (UniProt P42356)
inactive: [1] -0.08 | [2] -0.012 | [3] 0.057 | [4] -0.019 | [5] -0.018

PFKFB2 (UniProt O60825)
inactive: [1] 0.016 | [2] 0.001 | [3] 0.03 | [4] -0.001 | [5] -0.008

PRKCSH (UniProt P14314)
inactive: [1] 0 | [2] -0.002 | [3] -0.017 | [4] 0.041 | [5] 0.021

PPIL2 (UniProt Q13356)
inactive: [1] 0.036 | [2] 0.005 | [3] 0.029 | [4] 0.082 | [5] 0.011

PIP4K2A (UniProt P48426)
inactive: [1] -0.093 | [2] -0.053 | [3] -0.041 | [4] -0.05 | [5] -0.106

POLR2M (UniProt Q6EEV4)
inactive: [1] 0.01 | [2] 0.042 | [3] -0.084 | [4] 0.132 | [5] 0.012

PGGT1B (UniProt P53609)
inactive: [1] -0.055 | [2] 0.021 | [3] -0.013 | [4] -0.004 | [5] 0.064

PTK2 (UniProt Q05397)
inactive: [1] 0.006 | [2] -0.027 | [3] -0.003 | [4] 0.023 | [5] -0.131

PICALM (UniProt Q13492)
inactive: [1] -0.014 | [2] 0.027 | [3] 0.016 | [4] 0.005 | [5] 0.007

PRPF38A (UniProt Q8NAV1)
inactive: [1] 0.034 | [2] -0.055 | [3] -0.08 | [4] -0.024 | [5] -0.133

PCBP2 isoform 8 (UniProt Q15366)
inactive: [1] 0.098 | [2] 0.065 | [3] -0.038 | [4] -0.044 | [5] -0.101

PTPN2 (UniProt P17706)
inactive: [1] -0.031 | [2] 0.017 | [3] 0.023 | [4] 0.007 | [5] 0.012

PDCD10 (UniProt Q9BUL8)
inactive: [1] -0.005 | [2] 0.02 | [3] -0.013 | [4] -0.042 | [5] -0.064

POMP (UniProt Q9Y244)
inactive: [1] 0.077 | [2] -0.053 | [3] 0.045 | [4] -0.036 | [5] 0.061

PRKRA (UniProt O75569)
inactive: [1] -0.002 | [2] 0.027 | [3] 0.031 | [4] 0.029 | [5] 0.036

PXMP4 (UniProt Q9Y6I8)
inactive: [1] -0.096 | [2] -0.022 | [3] -0.026 | [4] -0.191 | [5] 0.041

PRKACA (UniProt P17612)
inactive: [1] 0.029 | [2] 0.019 | [3] 0.008 | [4] -0.013 | [5] -0.245

PCIF1 (UniProt Q9H4Z3)
inactive: [1] -0.015 | [2] -0.013 | [3] 0.026 | [4] 0.066 | [5] -0.111

PIP4K2B (UniProt P78356)
inactive: [1] -0.063 | [2] -0.078 | [3] -0.014 | [4] 0.036 | [5] -0.108

PRKACB isoform 2 (UniProt P22694)
inactive: [1] -0.042 | [2] -0.004 | [3] -0.018 | [4] -0.009 | [5] 0.019

PGLS (UniProt O95336)
Sequence of UniProt O95336 (O95336 whole entry, looked up): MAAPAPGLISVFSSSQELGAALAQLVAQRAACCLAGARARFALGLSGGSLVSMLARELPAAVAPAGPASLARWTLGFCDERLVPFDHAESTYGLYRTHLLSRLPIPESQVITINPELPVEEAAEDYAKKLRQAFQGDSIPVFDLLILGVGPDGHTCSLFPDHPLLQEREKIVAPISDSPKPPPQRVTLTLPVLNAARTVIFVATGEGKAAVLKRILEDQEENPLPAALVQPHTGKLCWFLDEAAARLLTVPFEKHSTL
inactive: [1] -0.063 | [2] -0.06 | [3] 0.094 | [4] -0.04 | [5] 0.095

PRKCA (UniProt P17252)
inactive: [1] 0.01 | [2] -0.012 | [3] -0.061 | [4] 0.021 | [5] 0.089

PPIC (UniProt P45877)
inactive: [1] 0.209 | [2] -0.242 | [3] 0.12 | [4] 0.005 | [5] 0.055

PTPN1 (UniProt P18031)
inactive: [1] -0.006 | [2] 0.008 | [3] 0.01 | [4] -0.026 | [5] 0.005

PDXK (UniProt O00764)
inactive: [1] 0.014 | [2] -0.039 | [3] -0.029 | [4] -0.028 | [5] -0.056

PCYT1B (UniProt Q9Y5K3)
inactive: [1] -0.006 | [2] 0.033 | [3] -0.01 | [4] -0.03 | [5] -0.073

PDCD4 (UniProt Q53EL6)
inactive: [1] -0.026 | [2] 0.005 | [3] -0.007 | [4] 0.002 | [5] 0.001

PCBP3 (UniProt P57721)
Sequence of UniProt P57721 (P57721 whole entry, looked up): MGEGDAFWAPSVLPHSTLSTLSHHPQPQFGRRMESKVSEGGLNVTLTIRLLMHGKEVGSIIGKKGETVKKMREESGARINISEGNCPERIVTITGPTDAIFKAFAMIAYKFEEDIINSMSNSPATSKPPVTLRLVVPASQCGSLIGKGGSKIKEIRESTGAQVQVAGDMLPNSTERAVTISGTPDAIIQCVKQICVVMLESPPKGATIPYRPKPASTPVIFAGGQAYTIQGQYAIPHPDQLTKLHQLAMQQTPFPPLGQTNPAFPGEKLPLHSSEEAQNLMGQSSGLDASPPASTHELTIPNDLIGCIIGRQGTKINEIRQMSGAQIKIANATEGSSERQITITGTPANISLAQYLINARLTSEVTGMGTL
inactive: [1] -0.028 | [2] 0.014 | [3] -0.026 | [4] 0.021 | [5] 0

PUS3 (UniProt Q9BZE2)
inactive: [1] -0.006 | [2] -0.089 | [3] -0.073 | [4] 0.082 | [5] 0.135

PDCD6IP (UniProt Q8WUM4)
inactive: [1] -0.077 | [2] 0.086 | [3] 0.037 | [4] 0.043 | [5] 0.085

PPP2CA (UniProt P67775)
inactive: [1] -0.108 | [2] 0.037 | [3] 0.037 | [4] 0.092 | [5] -0.092

PGPEP1 (UniProt Q9NXJ5)
inactive: [1] 0.027 | [2] -0.071 | [3] -0.013 | [4] -0.025 | [5] 0.012

PIK3R2 (UniProt O00459)
Sequence of UniProt O00459 (O00459 whole entry, looked up): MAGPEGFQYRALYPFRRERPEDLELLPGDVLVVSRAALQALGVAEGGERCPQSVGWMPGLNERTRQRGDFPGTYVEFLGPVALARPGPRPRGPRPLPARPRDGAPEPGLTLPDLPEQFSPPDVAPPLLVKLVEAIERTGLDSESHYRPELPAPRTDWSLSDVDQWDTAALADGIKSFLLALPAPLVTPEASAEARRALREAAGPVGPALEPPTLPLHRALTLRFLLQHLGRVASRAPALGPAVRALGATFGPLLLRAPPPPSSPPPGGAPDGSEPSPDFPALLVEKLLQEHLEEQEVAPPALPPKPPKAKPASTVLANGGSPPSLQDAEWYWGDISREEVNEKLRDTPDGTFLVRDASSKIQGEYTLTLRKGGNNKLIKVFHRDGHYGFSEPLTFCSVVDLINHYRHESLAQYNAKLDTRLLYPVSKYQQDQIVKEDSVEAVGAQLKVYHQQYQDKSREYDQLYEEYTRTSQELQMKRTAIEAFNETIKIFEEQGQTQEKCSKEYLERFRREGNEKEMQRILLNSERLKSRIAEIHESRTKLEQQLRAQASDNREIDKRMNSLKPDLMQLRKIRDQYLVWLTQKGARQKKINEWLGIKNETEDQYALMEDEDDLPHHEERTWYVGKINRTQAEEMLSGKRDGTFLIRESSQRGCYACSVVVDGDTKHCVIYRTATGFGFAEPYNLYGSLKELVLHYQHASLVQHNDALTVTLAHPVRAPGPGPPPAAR
inactive: [1] 0.002 | [2] -0.058 | [3] 0.272 | [4] 0.024 | [5] -0.007

PFKFB3 isoform 4 (UniProt Q16875)
inactive: [1] -0.04 | [2] 0.047 | [3] 0.057 | [4] 0.018 | [5] 0.041

PDIA4 (UniProt P13667)
inactive: [1] -0.004 | [2] -0.006 | [3] -0.009 | [4] 0.002 | [5] 0.037

PPP1R14C (UniProt Q8TAE6)
inactive: [1] -0.019 | [2] 0.024 | [3] 0.051 | [4] -0.078 | [5] -0.147

PDE4DIP isoform 4 (UniProt Q5VU43)
inactive: [1] -0.102 | [2] 0.154 | [3] 0.018 | [4] -0.016 | [5] -0.015

PIKFYVE (UniProt Q9Y2I7)
inactive: [1] -0.005 | [2] 0.007 | [3] 0.016 | [4] 0.054 | [5] -0.03

PRAME (UniProt P78395)
inactive: [1] -0.009 | [2] 0.014 | [3] 0.014 | [4] -0.008 | [5] 0.026

PTK2B (UniProt Q14289)
inactive: [1] -0.056 | [2] -0.012 | [3] -0.036 | [4] -0.009 | [5] -0.034

PRIM1 (UniProt P49642)
inactive: [1] 0.009 | [2] -0.051 | [3] -0.018 | [4] -0.006 | [5] 0.047

PPOX (UniProt P50336)
inactive: [2] 0.012 | [3] -0.009 | [4] -0.02 | [5] -0.023
active: [1] 0.579
